Cruzain noTriton: inhibitors of Trypanosoma cruzi cruzain without detergent; Potency, µM, for the others: max response, negative = inhibition, most hits filed as inhibitors; purified cruzain, Z-FR-AMC fluorescence, no detergent; AID 1476; hit rate 2.3% among 200,000; P25779;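 note: plate controls were enzyme without inhibitor for no effect and buffer without enzyme for full effect; nearly all actives have a fitted effect of over 40% in size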
Target sequence (P25779 123-467 limits assumed): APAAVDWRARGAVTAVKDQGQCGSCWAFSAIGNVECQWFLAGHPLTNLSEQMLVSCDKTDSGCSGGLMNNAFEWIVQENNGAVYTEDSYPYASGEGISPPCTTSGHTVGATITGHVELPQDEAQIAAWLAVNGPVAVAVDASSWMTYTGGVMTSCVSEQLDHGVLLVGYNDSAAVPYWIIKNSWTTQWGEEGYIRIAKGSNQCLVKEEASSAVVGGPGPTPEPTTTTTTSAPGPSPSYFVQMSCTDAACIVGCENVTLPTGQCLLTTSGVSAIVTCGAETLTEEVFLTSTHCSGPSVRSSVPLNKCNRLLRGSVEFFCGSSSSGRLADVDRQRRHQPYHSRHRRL
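Detergent-free condition (0.00005% Triton X-100) in acetate buffer pH 5.5 with DTT. 1.5 nM enzyme and compound were pre-mixed 15 min, then 2 uM Z-FR-AMC substrate added; reaction progress from fluorescence change between first and third reads (60 s).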
Cruzain inh Det: cruzain (T. cruzi) inhibition with detergent | P25779 | hit rate 0.43% among 200,000 | purified cruzain, Z-FR-AMC fluorescence, 0.01% Triton | AID 1478 | Potency, µM, inactives show max response, negative = inhibition, actives largely listed as inhibitors;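 note: plate controls were neutral wells for no effect and buffer without enzyme for full effect; nearly all actives have a fitted effect of over 40% in size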
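Steps: dispense cruzain (1.5 nM final) in acetate buffer pH 5.5 with DTT and 0.01% Triton X-100; pin-transfer compounds; incubate 15 min RT; add Z-FR-AMC (2 uM final); read fluorescence every 30 s, using the 60 s intensity change.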
Active calls of the source: *. The list is not random: actives were taken first. Their share in the collection is about 2.5%. Calls come from the whole dose curve; as a rule, active = well fitted curve in the direction sought with a large enough effect; inconclusive = small, poorly fitted or top-dose-only effect, or another doubt; inactive = no such curve, though single readings can be large; an effect the other way counts as inactive or inconclusive. Potency is the fitted concentration of half-maximal effect.

Screening COc1cc(SC#N)ccc1N=Cc1c(C)[nH]n(-c2cccc3ccccc23)c1=O returned Cruzain noTriton 25µM* and Cruzain inh Det -5%.
CCc1ccc(N2CC(c3nc4ccccc4n3Cc3ccccc3C)CC2=O)cc1 (configuration not stated) was read as Cruzain noTriton -5% and Cruzain inh Det -6%.
For O=C(CSc1nc2c([nH]c3ccccc32)c(=O)n1-c1ccccc1)Nc1ccc(Cl)c(Cl)c1 the results were Cruzain noTriton 13µM* and Cruzain inh Det -1%.
For O=C(CNC(=O)c1ccccc1)NCCc1nc2ccccc2[nH]1 the results were Cruzain noTriton -17% and Cruzain inh Det -6%.
For COCCn1c(C)cc(O)c(C(c2cccc(F)c2)N2CCN(c3ccccc3)CC2)c1=O (configuration not stated) the results were Cruzain noTriton -3% and Cruzain inh Det 1%.
Screening COc1ccc(NC(=S)Nc2ccc(OCc3ccccc3)cc2)cc1OC returned Cruzain noTriton inconclusive and Cruzain inh Det -8%.
For Oc1c(C(c2ccc(Cl)cc2Cl)N2CCN(c3ccccc3)CC2)sc2nc(-c3ccco3)nn12 (configuration not stated) the results were Cruzain noTriton inconclusive and Cruzain inh Det -6%.
CC(=O)N1CCc2c(sc3c2c(=O)n(-c2ccccc2)c(=O)n3Cc2cccc(C(F)(F)F)c2)C1 was read as Cruzain noTriton inconclusive and Cruzain inh Det -16%.
For CCOC(=O)c1ccc(N=Cc2nc3ccccc3n2C)cc1 the results were Cruzain noTriton 4% and Cruzain inh Det -1%.
CCCCCCOc1ccc(C2C(=O)N(C3CCCCC3)CC(=O)N2CCC)cc1 (configuration not stated) was read as Cruzain noTriton inconclusive and Cruzain inh Det 0%.
For COC(=O)c1cc(Br)ccc1-c1ccc(/C=N/n2nnnc2N)o1 the results were Cruzain noTriton 13µM* and Cruzain inh Det -9%.
`Cc1cccc(N2CCN(C(=O)c3cnn(-c4cccc(Cl)c4C)c3C3CCNCC3)CC2)c1C` gave Cruzain noTriton 7% and Cruzain inh Det -2%.
For COc1cccc(NS(=O)(=O)c2ccc3[nH]c4c(c3c2)CCCCCC4)c1 the results were Cruzain noTriton -29% and Cruzain inh Det -10%.
CCc1ccccc1NC(=O)CN1C(=O)C2CCCN2c2ncc(Cl)cc21 (configuration not stated) was read as Cruzain noTriton -3% and Cruzain inh Det 2%.
`C=CCCC(=O)Nc1nc(C)c(-c2csc(Nc3ccc(Cl)cc3Cl)n2)s1` gave Cruzain noTriton inconclusive and Cruzain inh Det -1%.
c1ccc(Cc2nnc3sc(Nc4ccccc4)nn23)cc1 was read as Cruzain noTriton 25µM* and Cruzain inh Det 1%.
`CCOC(=O)c1ccc(NC2=CC(c3ccc(O)c(OCC)c3)N(c3ccc(C(=O)OCC)cc3)C2=O)cc1` (configuration not stated) gave Cruzain noTriton 0% and Cruzain inh Det -1%.
`Cc1cc(C)c(NC(=O)C(=O)NCC(c2cccnc2)N2CCN(c3ccccc3F)CC2)c(C)c1` (configuration not stated) gave Cruzain noTriton -10% and Cruzain inh Det -4%.
`O=C(Nc1cccc(Cl)c1)Nc1ccc(Cl)cn1` gave Cruzain noTriton 25µM* and Cruzain inh Det 5%.
`CCOc1ccc(NC(=O)c2ccc(F)c(S(=O)(=O)N(Cc3ccc(C(=O)OC)cc3)Cc3ccc(OC)c(OC)c3)c2)cc1` gave Cruzain noTriton 9% and Cruzain inh Det 2%.
Cc1cc(C)n2nc(-c3ccc(F)cc3)nc2n1 was read as Cruzain noTriton -6% and Cruzain inh Det 7%.
`CCn1c(COc2ccc3c(c2)CCCC3)nnc1SCC(=O)Nc1nccs1` gave Cruzain noTriton 7.9µM* and Cruzain inh Det 9%.
For Cc1ccn2c(Nc3ccc(C(C)C)cc3)c(-c3cccs3)nc2c1 the results were Cruzain noTriton -8% and Cruzain inh Det -4%.
Screening Cc1ccc(Nc2nc(C(N)=O)c(NC(=O)c3ccccc3Br)s2)cc1 returned Cruzain noTriton inconclusive and Cruzain inh Det -5%.
Screening Cc1c(C(=O)N(C)C)sc2c1c(=O)n(-c1ccc(Cl)cc1)c(=O)n2CC(=O)C(C)(C)C returned Cruzain noTriton 0% and Cruzain inh Det 2%.
Screening O=C(OCc1nc2scc(-c3ccccc3)c2c(=O)[nH]1)c1cc(Cl)ccc1[N+](=O)[O-] returned Cruzain noTriton 32µM* and Cruzain inh Det -4%.
`N#C/C(=C\c1cn(-c2ccccc2)nc1-c1cc2ccccc2o1)c1nc2ccccc2[nH]1` gave Cruzain noTriton 7.9µM* and Cruzain inh Det -3%.
For Cc1cccc(NC(=O)/C=C/c2ccc([N+](=O)[O-])s2)c1 the results were Cruzain noTriton inconclusive and Cruzain inh Det -4%.
COc1cccc(-c2nc(-c3ccccc3)[nH]c(=O)c2C#N)c1 was read as Cruzain noTriton -8% and Cruzain inh Det 5%.
Screening O=C(CCN1CCN(c2ccccc2F)CC1)Nc1ccccc1F returned Cruzain noTriton -3% and Cruzain inh Det 6%.
For COc1ccc(/C=N/Nc2nnc(-c3ccccc3)c(=O)[nH]2)cc1 the results were Cruzain noTriton -17% and Cruzain inh Det 0%.
Screening COc1cccc(NC(=O)CN2C(=O)CSc3ccc(S(=O)(=O)N4CCCC4)cc32)c1 returned Cruzain noTriton -9% and Cruzain inh Det -3%.
Screening O=C(Nc1nccs1)c1cc2c(s1)-c1ccccc1OC2 returned Cruzain noTriton inconclusive and Cruzain inh Det -7%.
Screening O=C(CNC(=O)c1ccccc1)OCC(=O)N1c2ccccc2Sc2ccccc21 returned Cruzain noTriton 10µM* and Cruzain inh Det 10µM*.
`COC(=O)c1c(NC(=O)CN2C(=O)NC3(CCC(C(C)(C)C)CC3)C2=O)sc2c1CCCCC2` (configuration not stated) gave Cruzain noTriton 16µM* and Cruzain inh Det 1%.
For c1csc(CNc2ccnc(-c3ccoc3)n2)c1 the results were Cruzain noTriton -25% and Cruzain inh Det 0%.
For Cc1ccc(C(=O)Nc2nnc(S(=O)(=O)N(C)Cc3ccc(Cl)cc3)s2)cc1 the results were Cruzain noTriton -6% and Cruzain inh Det 6%.
Screening Cc1ccc(-c2cc(-c3ccccc3)[nH]c(=S)c2C#N)cc1 returned Cruzain noTriton 16µM* and Cruzain inh Det -9%.
COc1ccc2oc(=O)c(-c3csc(Nc4cccc(O)c4)n3)cc2c1 was read as Cruzain noTriton 25µM* and Cruzain inh Det -12%.
For Cc1noc(/C=C/c2cccs2)c1S(=O)(=O)N1CCC(C(=O)NCc2ccccc2Cl)CC1 the results were Cruzain noTriton 13µM* and Cruzain inh Det -5%.
For Cc1cccc(C)c1OCC(=O)Nc1c(C(=O)c2ccc(Br)cc2)oc2ccccc12 the results were Cruzain noTriton 0% and Cruzain inh Det -1%.
For CC(C)(C)OC(=O)N1CCC(c2c(C(=O)Nc3ccc4c(c3)OCCO4)cnn2-c2ccc(F)cc2F)CC1 the results were Cruzain noTriton -6% and Cruzain inh Det -9%.
